Screening results deposited in PubChem BioAssay by several laboratories.
sEH inh: soluble epoxide hydrolase (human) inhibition; P34913; 0.34% of 91,000 active; recombinant human sEH enzymatic activity assay; inhibition, % at 2 µM; AID 707; in the data active means inhibition above about 80%
Target sequence (P34913 whole entry, looked up): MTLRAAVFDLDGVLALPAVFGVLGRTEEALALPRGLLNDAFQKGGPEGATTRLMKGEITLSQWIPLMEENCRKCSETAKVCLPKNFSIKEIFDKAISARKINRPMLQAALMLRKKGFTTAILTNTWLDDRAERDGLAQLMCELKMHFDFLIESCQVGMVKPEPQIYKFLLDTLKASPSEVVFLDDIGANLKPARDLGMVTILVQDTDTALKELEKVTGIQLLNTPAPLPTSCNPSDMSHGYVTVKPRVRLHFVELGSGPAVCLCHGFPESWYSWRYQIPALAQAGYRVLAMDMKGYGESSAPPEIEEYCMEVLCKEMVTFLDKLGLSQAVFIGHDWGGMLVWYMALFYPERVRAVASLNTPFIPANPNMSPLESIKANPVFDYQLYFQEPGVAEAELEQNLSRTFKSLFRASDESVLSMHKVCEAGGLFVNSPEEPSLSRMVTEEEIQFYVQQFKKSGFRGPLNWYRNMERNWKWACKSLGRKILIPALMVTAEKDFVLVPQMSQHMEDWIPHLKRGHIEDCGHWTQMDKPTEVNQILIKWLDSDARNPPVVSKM
CYP2C19 activ: increases human CYP2C19 enzyme activity. AID 1025. activation factor at 5 µM. P33261. 96,000 tested, under 10 active. recombinant CYP2C19, luciferin-H EGE luminescence; hits give high values; 0 = fully inhibited enzyme, 1 = untreated enzyme;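 active means activation factor of at least 2 at 5 µM in the primary screen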
CYP2C9 act: increases human cytochrome P450 2C9 activity. P11712. recombinant CYP2C9, luciferin-H conversion, luminescence; hits give high values; factor 1 = untreated enzyme, 0 = blocked. activation factor at 5 µM. 1.4% of 96,000 active. AID 1024;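 active means activation factor of 2 or more for CYP2C9 at a 5 µM dose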
sEH act: soluble epoxide hydrolase (human) activation. P34913. AID 717. activation, % at 2 µM. 0.04% of 91,000 active. purified human sEH enzymatic activity, activator screen; in the data active means activation above about 37%
CYP2C19 inhib: human CYP2C19 inhibition. CYP2C19 Supersomes, luciferin-H EGE luminescence, 30 min. inhibition, % at 5 µM. 21% of 96,000 active. AID 778;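 active means CYP2C19 inhibition above a set limit at 5 µM in the primary screen, cut at about 50% in these data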
CYP2C9 inh: inhibitors of human CYP2C9 | P11712 | CYP2C9 Supersomes, luciferin-H conversion, luminescence | inhibition, % at 5 µM | 20% of 96,000 active;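 active means blocking of liver enzyme CYP2C9 beyond about 50% at 5 µM, limit read from the data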
Of the large screens only hits and unclear results are named; the others gave an inactive call. Shown are actives, neighbours in structure and some others; about 27% of the full set was active somewhere.

COc1ccc(C2Nc3ccccc3C(=O)N2Cc2ccco2)cc1COc1ccc(F)cc1 (stereo not given)	none (no result: CYP2C19 activ, CYP2C9 act, CYP2C19 inhib, CYP2C9 inh)
COc1ccc(S(=O)(=O)Nc2ccc3c(c2)OCO3)cc1C	CYP2C19 inhib 98.7
COc1cc(C(=O)NCc2ccccn2)ccc1OCc1c(C)noc1C	none
COc1ccc(-n2c(Cc3cccn3C)nnc2SCC(=O)Nc2ccc3c(c2)OCO3)cc1	none (no result: sEH inh, sEH act)
Cn1c(=N)n(CC(=O)C(C)(C)C)c2ccccc21	none (no result: sEH inh, sEH act)
Cc1cc2cc(CNC(=O)NC3CCCCC3)ccc2[nH]1	sEH inh 90.2, CYP2C19 inhib 76.5
CCSC1=C(C#N)C(c2cccs2)C(C(=O)OC)=C(C)N1 (stereo not given)	CYP2C19 inhib 87.8, CYP2C9 inh 90.7
CCc1ccc2oc(=O)cc(CN3CCN(CCO)CC3)c2c1	none
CCCC(=O)Nc1ccc(S(=O)(=O)N2CCCC2)cc1	none
COc1cc(OC)cc(C(=O)NC2CC3CCC(C2)N3Cc2ccco2)c1 (stereo not given)	none
Cc1ccc(NC(=O)N2CCCC2C(=O)Nc2ccc(-n3cnnn3)c(C)c2)cc1 (stereo not given)	none (no result: CYP2C19 activ, CYP2C9 act, CYP2C19 inhib, CYP2C9 inh)
COc1ccc(CNC(=O)c2cc(-c3ccccc3OC)on2)cc1	CYP2C9 act 2.7
CCCS(=O)(=O)N1CCCC(C(=O)NCCCN2CCN(c3cccc(Cl)c3)CC2)C1 (stereo not given)	none
Cc1ccc(OCC(=O)NCC(=O)n2nc(C)cc2C)cc1	CYP2C9 act 2.3
COc1cc(CC(=O)OCC(=O)Nc2ccc(S(=O)(=O)N3CCCC3)cc2)cc(OC)c1OC	CYP2C9 inh 60.8
O=C(COC(=O)c1cccs1)NCCN1C(=O)CSC1=O	CYP2C19 inhib 62.9 (no result: sEH inh, sEH act)
O=C(COC(=O)CCNS(=O)(=O)c1ccc2c(c1)OCCO2)NC1CCCc2ccccc21 (stereo not given)	CYP2C19 inhib 62.0 (no result: sEH inh, sEH act)
COc1ccc(C2C3=C(CCCC3=O)Nc3nc4ccccc4n32)cc1OC (stereo not given)	none (no result: CYP2C19 activ, CYP2C9 act, CYP2C19 inhib, CYP2C9 inh)
Cc1cc2oc(=O)cc(CN3CCc4ccccc43)c2cc1Cl	CYP2C19 inhib 79, CYP2C9 inh 61
Cc1ccc(C2=N/C(=C\N3CCCCC3)C(=O)O2)cc1	CYP2C19 inhib 83.7, CYP2C9 inh 66.2
Cc1ccccc1C(=O)/C=C1/c2ccccc2CC(C)(C)N1C	CYP2C9 inh 58
COc1ccccc1N1C(=O)CC(Sc2ncccc2C(=O)O)C1=O (stereo not given)	none (no result: CYP2C19 activ, CYP2C9 act, CYP2C19 inhib, CYP2C9 inh)
CCN(CC)CCOC(=O)c1ccc(NC(=O)COc2cc(=O)n(CC)c3ccccc23)cc1	CYP2C19 inhib 65.6, CYP2C9 inh 52.0
CSc1nnc(C)c(/C=C/Nc2ccc(F)cc2)n1	none
CCn1c(COc2cccc(C)c2)nnc1SCC(=O)N1CCCC1	none
CC(C)NC(=O)c1cnc(Sc2ncc(C(F)(F)F)cc2Cl)n1C	CYP2C9 act 2.1
O=C(NC1CCCC1)C(c1cccs1)N(C(=O)c1ccco1)c1ccc2c(c1)OCO2 (stereo not given)	none (no result: CYP2C19 activ, CYP2C9 act, CYP2C19 inhib, CYP2C9 inh)
CC1=C(C(=O)Nc2ccccc2)C(c2cccnc2)n2nc(-c3cccnc3)nc2N1 (stereo not given)	CYP2C9 inh 75.0 (no result: sEH inh, sEH act)
O=C(Nc1cccc(F)c1)C1CCCN1S(=O)(=O)c1cccc2cccnc12 (stereo not given)	CYP2C19 inhib 80, CYP2C9 inh 81
Cc1nnc(SCC(=O)N2CCCCC2)s1	none (no result: CYP2C19 activ, CYP2C9 act, CYP2C19 inhib, CYP2C9 inh)
Nc1cc(N)nc(SCc2cc(=O)oc3cc4c(cc23)CCC4)n1	CYP2C19 inhib 50.3
COc1ccc(-c2nnc(CSc3ncnc4sc5c(c34)CCC5)o2)cc1OC	CYP2C9 inh 53 (no result: sEH inh, sEH act)
Cc1ccc(S(=O)(=O)N(CC(=O)NC2CCCCCC2)c2ccccc2F)cc1	none
CN1C(=O)N(c2ccccc2)C(Nc2nncs2)C1(C)C (stereo not given)	none (no result: sEH inh, sEH act)
CN=C1SC(CC(=O)Nc2ccc(C(C)=O)cc2)C(=O)N1C (stereo not given)	none (no result: CYP2C19 activ, CYP2C9 act, CYP2C19 inhib, CYP2C9 inh)
Cc1nc2n(n1)C(c1ccccc1)C1=C(CC(c3ccco3)CC1=O)N2 (stereo not given)	none
CC(C)OC(=O)C(CC(=O)O)NCc1ccccc1 (stereo not given)	none
Cc1ccc(-c2cc(-c3ccccc3Cl)c(C#N)c(N)n2)o1	CYP2C19 inhib 91.9, CYP2C9 inh 81.6
CC(C)(C)CC(C)(C)NC(=O)CSCC(=O)Nc1ccc2ccccc2c1	none (no result: CYP2C19 activ, CYP2C9 act, CYP2C19 inhib, CYP2C9 inh)
O=c1[nH]c2ccc(S(=O)(=O)Nc3ccc(-c4nnc5n4CCCCC5)cc3)cc2o1	none
O=C(NCc1cccnc1)c1cc(-c2ccco2)on1	none (no result: sEH inh, sEH act)
CCOc1ccc(C(=O)NCC(C)C)cc1	none
CC(C)CN(C(=O)COC(=O)C12CC3CC(CC(O)(C3)C1)C2)C1CCS(=O)(=O)C1 (stereo not given)	none
COc1cc(C)c(Br)cc1S(=O)(=O)N1CCCC1	CYP2C9 act 2.8, CYP2C19 inhib 95.5
Cc1ccc(C(=O)n2nnc3ccccc32)cc1	none (no result: CYP2C19 activ, CYP2C9 act, CYP2C19 inhib, CYP2C9 inh)
O=C(COC(=O)c1cccc(Oc2ccccc2)c1)NCc1ccco1	none
COc1cccc(CNc2ccc3c(c2)ncn3C(C)C)c1OC	CYP2C19 inhib 86, CYP2C9 inh 64
O=C(CSCc1ccccc1)Nc1ccc2c(c1)OCO2	none (no result: CYP2C19 activ, CYP2C9 act, CYP2C19 inhib, CYP2C9 inh)
COc1ccc(N2C(=O)CCC(C(=O)NCc3ccccn3)C2c2ccc(OC)c(OC)c2)cc1 (stereo not given)	none (no result: sEH inh, sEH act)
O=C(NCC(c1cccnc1)N1CCN(c2ccccc2F)CC1)c1cccc(Cl)c1 (stereo not given)	CYP2C19 inhib 91.0, CYP2C9 inh 94.7
COc1cc2c(=O)n(Cc3ccccc3)c(=O)n(CC(=O)NCc3ccco3)c2cc1OC	none
O=C(OCCn1cncn1)c1cc2ccccc2oc1=O	none (no result: sEH inh, sEH act)
O=C1Cc2ccccc2C(c2ccc(Br)cc2)N1 (stereo not given)	CYP2C19 inhib 100.2, CYP2C9 inh 71.2
CCOc1ccc(NC(=O)CCn2c(=O)[nH]c3ccsc3c2=O)cc1	CYP2C9 inh 57.2
Cc1ccc(-c2n[nH]c(=S)n2/N=C/C=C/c2ccccc2[N+](=O)[O-])cc1	CYP2C9 inh 58
CCOC(=O)Cc1nnc(NC(=O)CSc2ccc(Cl)cc2)s1	none
CCOC(=O)N1CCC(NC(=O)c2cnn3c(C(F)(F)F)cc(-c4cccc(OC)c4)nc23)CC1	CYP2C19 inhib 60.6, CYP2C9 inh 57.5 (no result: sEH inh, sEH act)
O=C(c1ccc(Cl)c(S(=O)(=O)Nc2ccc(F)cc2)c1)N1CCN(c2ccccn2)CC1	CYP2C19 inhib 67, CYP2C9 inh 70 (no result: sEH inh, sEH act)
Cc1ccc(CNC(=O)c2oc3ccc(S(=O)(=O)N4CCOCC4)cc3c2C)cc1	none
O=C(OCc1ccc(F)cc1Cl)c1ccccn1	CYP2C19 inhib 80
CN(Cc1ccc(OC(F)F)cc1)C(=O)c1ccc2nccnc2c1	none (no result: sEH inh, sEH act)
CCCCCNc1nc(-c2ccccc2)cs1	CYP2C19 inhib 76.5, CYP2C9 inh 63.7
COc1ccccc1NS(=O)(=O)c1ccc(C)c(C(N)=O)c1	CYP2C19 inhib 87.9
Cc1cccc(N2CCN(C(=O)c3ccc4ncsc4c3)CC2)c1C	CYP2C19 inhib 66.1
CCCc1cc(Nc2ccccc2OCC)n2ncnc2n1	none
